Results reported in PubChem BioAssay (NCI).
Compounds without any hit were thinned out: in the full panel of roughly 83,000, 20% have a hit.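 Cells were grown in 96-well plates and exposed to the test compound at a single concentration for 48 hours; results are reported as percent growth, with values below 10 considered active.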 Values without a mark were called inactive. The source made the active and inactive calls.

How the values were obtained:
Assay in all cases: NCI-60 one-dose screen, 48 h (100 = growth as untreated, 0 = no growth, -100 = all killed)
Conditions in all cases: 10 µM unless noted
SR leukemia = system: SR leukemia
RPMI-8226 leukemia = system: RPMI-8226 leukemia
OVCAR-8 ovarian = system: OVCAR-8 ovarian
OVCAR-5 ovarian = system: OVCAR-5 ovarian
OVCAR-4 ovarian = system: OVCAR-4 ovarian
SK-OV-3 ovarian = system: SK-OV-3 ovarian
IGROV1 ovarian = system: IGROV1 ovarian
OVCAR-3 ovarian = system: OVCAR-3 ovarian
HS 578T breast = system: HS 578T breast
NCI/ADR-RES ovarian = system: NCI/ADR-RES ovarian
T-47D breast = system: T-47D breast
BT-549 breast = system: BT-549 breast
MDA-MB-435 melanoma = system: MDA-MB-435 melanoma
SW-620 colon = system: SW-620 colon
MCF7 breast = system: MCF7 breast
HCT-116 colon = system: HCT-116 colon
KM12 colon = system: KM12 colon
HCC-2998 colon = system: HCC-2998 colon

SMILES	growth (SR leukemia)	growth (RPMI-8226 leukemia)	growth (OVCAR-8 ovarian)	growth (OVCAR-5 ovarian)	growth (OVCAR-4 ovarian)	growth (SK-OV-3 ovarian)	growth (IGROV1 ovarian)	growth (OVCAR-3 ovarian)	growth (HS 578T breast)	growth (NCI/ADR-RES ovarian)	growth (T-47D breast)	growth (BT-549 breast)	growth (MDA-MB-435 melanoma)	growth (SW-620 colon)	growth (MCF7 breast)	growth (HCT-116 colon)	growth (KM12 colon)	growth (HCC-2998 colon)
CCCCCCCCCCCCCCCCCCNC(=O)[C@H]1CSC(c2ccc(OC)cc2O)N1 (stereo partly specified)	9.44% (active)	73.4%	12%	56%	84.6%	96.4%	60.1%	80.3%	55%	70.8%	60%	27.4%	25.4%	67.3%	23.7%	39.3%	27%	
COc1ccc(/C(C#N)=C/c2cc(OC)c(OC)c(OC)c2)cc1	11.8%	31.2%	57.4%	65.6%	87.8%	47.6%	44.9%	36.1%	91.4%	20.7%	44.1%	40.7%	-48.8% (active)	26.3%		20.2%	29.3%	72%
CCOC(=O)CN1/C(=N/c2sc3c(c2C(=O)OCC)CCN(C(=O)OCC)C3)SC(=O)/C1=C\C(=O)OC	29.8%	-28.8% (active)	75.2%	89.9%	86.8%	111%	92.1%	92.1%	82.7%	87%	30.8%	89.4%	99.7%	71.6%		71.6%	97.4%	94.4%
COc1cc(/C=C/C(=O)c2c(C)nc3ccccc3c2C)ccc1OCCCCOc1cc2c(cc1OC)C(=O)N1CCC[C@H]1C=N2	-25.1% (active)	-61.2% (active)	-7.99% (active)	-59.6% (active)	-20.1% (active)	-50.1% (active)	-100% (active)	-57.1% (active)	39%	43.9%	-64.7% (active)	-64.8% (active)	-34.8% (active)	-62.2% (active)		-65.9% (active)	-69.7% (active)	-100% (active)
COc1ccc(Nc2ncccc2C(=O)NCc2cn(Cc3cccc(Oc4ccccc4)c3)nn2)c(OC)c1	30.3%	35.5%	43.4%	51.1%	54.9%	21.6%	48%	-57.8% (active)	15.3%	-10% (active)	51.6%	43%	-24.2% (active)	26.4%		15%	17.9%	-14.4% (active)
C/C=C/C1=CN2C(=O)c3cc(OC4OC(C)C(NC)C(C)(O)C4O)c(C)cc3N=C[C@@H]2C1 (stereo partly specified)	-11.8% (active)	4.62% (active)	12.2%	9.87% (active)	6.47% (active)	3.83% (active)	-8.52% (active)	0.104% (active)	-7.59% (active)	-7.51% (active)	-4.57% (active)	-41.2% (active)	-63.1% (active)	-0.311% (active)	3.78% (active)	3.87% (active)	-41.4% (active)	
C=C(C)[C@@H]1C[C@@H]2Cc3cc(Cl)ccc3N1O2	90.5%	83.2%	108%	83.5%	89.4%	108%	120%	116%	95.9%	100%	106%	99.6%	99.4%	96.7%		96.1%	105%	99.1%
COc1cc2c(c(OC)c1OC)-c1ccc(N)c(=O)cc1[C@@H](NC(C)=O)CC2	20%	27.2%	16.6%	40.5%	51%	23.9%	1.05% (active)	-54.2% (active)	19.6%	75.6%	59.7%	-12.6% (active)	6.15% (active)	22.7%	14.9%	1.6% (active)	-20.1% (active)	
O=c1[nH]c(Nc2ccc(S(=O)(=O)O)cc2)nc2nc(Nc3ccc(NC(=S)Nc4ccccc4)cc3)nc(-c3ccc(O)cc3O)c12	61.7%	82.6%	55.5%	116%	107%	114%	61.7%	119%	102%	109%	90.7%	152%	111%	107%	107%	109%	95.2%	
C=C(C)[C@@H]1C[C@H](O)Cc2cc(F)ccc2N1	83.2%	74.8%	96.5%	85.5%	108%	102%	108%	111%	96.8%	93.6%	95.6%	98.1%	97.7%	91.9%		92.9%	106%	118%
CCCCCCCCCCCCNC(=O)[C@H]1CSC(c2cc3ccccc3s2)N1 (stereo partly specified)	-34.6% (active)	18.7%	-32.9% (active)	20.5%	-68.5% (active)	-30.1% (active)	-63.2% (active)	-61.3% (active)	-41.4% (active)	-18.1% (active)	52.5%	-60.1% (active)	-94.6% (active)	3.61% (active)	42.4%	-80% (active)	-50.7% (active)	
COc1ccc(C2C(C#N)=C(N)Oc3c2ccc2ccccc32)cc1 (stereo unspecified)	37.4%	44.3%	56.5%	73.3%	62.3%	57.8%	41%	15.4%	47.1%	5.02% (active)	31%	61%	-49.8% (active)	19%		23.5%	29%	74.4%
COc1ccc(/C=N\NC(=O)CN2CCN(c3cc4c(cc3F)c(=O)c(C(=O)N/N=C/c3ccc(OC)c(OC)c3)cn4C3CC3)CC2)cc1OC	3.52% (active)	4.84% (active)	13.3%	26.4%	-2.98% (active)	17.1%	4.1% (active)	-5.57% (active)	-4.8% (active)	100%	3.79% (active)	-11.1% (active)	-49.7% (active)	4.64% (active)		13.3%	7.04% (active)	-10.8% (active)
O=C(/C=C\c1cccc([N+](=O)[O-])c1)/C=C/c1cccc([N+](=O)[O-])c1	44.2%	-6.63% (active)	80.7%	90.1%	95.5%	95.5%	52.2%	67.5%	90.6%	91.7%	97.9%	88.9%	36.7%	18.9%		-31.2% (active)	-7.25% (active)	97%
CO[C@H]1NC(=O)N(S(=O)(=O)c2ccc(Cl)cc2)[C@@H]1OC	93.9%	96.1%	106%	111%	108%	102%	124%	108%	100%	110%	105%	108%	97.3%	108%		110%	103%	110%
Cn1c2ccc(Br)cc2c2c3c(c4c5ccccc5[nH]c4c21)C(=O)N(O)C3=O	0.179% (active)	-29.5% (active)	-27.2% (active)	-6.8% (active)	3.5% (active)	-84.2% (active)	-79.4% (active)	-86.2% (active)	1.47% (active)	26.3%	-24.1% (active)	-85.2% (active)	-59.3% (active)	-12.2% (active)		-34.7% (active)	-65.8% (active)	-87.4% (active)
CCc1ccc(-c2ccc(=O)n(-c3ccc(S(N)(=O)=O)cc3)n2)cc1	-11.9% (active)	-29.9% (active)	51.2%	91.6%	74.5%	49.5%	-5.72% (active)	-56.8% (active)	28.6%	1% (active)	33.4%	7.69% (active)	-17.8% (active)	7.19% (active)	30.2%	16.8%	13.6%	
O=C(CCl)N(C1CCCCC1)C1CCCCC1	100%	112%	104%	111%	89.7%	117%	96.7%	114%	105%	105%	101%	97.4%	106%	113%	96.7%	101%	112%	
